# Assay results taken from PubChem BioAssay (Tox21).
# The source made the active and inactive calls. Calls come from the whole dose curve; as a rule, active = well fitted curve in the direction sought with a large enough effect in the repeat runs; inconclusive = weak or mixed curves; inactive = flat fitted curve, though single readings scatter.
# Assay: qHTS assay to test for compound auto fluorescence at 590 nm (red) in HEK293 cells (AID 720679)
# Settings: red autofluorescence 540/590 nm; series mostly up to 91.3 µM; fluorescence, % of fluorescent control: at the top concentration
# Text: National Center for Advancing Translational Sciences [NCATS]
# NIH Chemical Genomics Center [NCGC]
# U.S. Environmental Protection Agency [EPA]
# National Institutes of Environmental Health Sciences [NIEHS]
# National Toxicology Program [NTP]
# U.S. Food and Drug Administration [FDA]
# Compound auto fluorescence often interferes with screening of the compound library against various biological targets and signaling pathways. Some of these compounds may have fluorophoric properties. Such properties may interfere with the assay outputs resulting in false positives and/or negatives. To decrease such complications and ensure the compound activities are relevant in terms of biological response, the Tox21 10K compound library was screened for auto fluorescence.
# From the fluorophores used as reporter signals in our screening assays, the auto fluorescence equivalencies of compounds against three fluorophores have been evaluated: Triamterene, Fluorescein and Rose Bengal sodium for blue, green and red fluorescence, respectively. The fluorescence intensities were measured using Excitation/Emission wavelengths at 405/460nm, 485/535nm and 540/590nm for blue, green and red labels, respectively. This assay includes the red fluorescence data.
# Tox21 Assay Protocol Summary:
# 2,000 HEK293 cells in 5 uL of culture medium containing 10% dialyzed FBS per well were dispensed into black wall/clear bottom 1536-well plates using a Multidrop Combi Dispenser (Thermo Scientific). The assay plates were incubated for 4-5 hr at 37C to allow cell attachment to the well bottom, followed by the transfer of 23 nL compound or DMSO vehicle by a pintool work station (Kalypsys, San Diego, CA). After the assay plates were incubated overnight at 37C and 5% CO2, fluorescence intensities in the assay plates were measured by an Envision (PerkinElmer, Shelton, CT) plate reader using three labels for measuring blue, green and red fluorescence at […] 460, 535 and 590nm respectively.
# % is set by controls: 0 for no effect and ±100 for the full control effect.
SMILES,"fluorescence, % of fluorescent control",outcome
O=[N+]([O-])c1ccc(CBr)cc1,0.151% [at 95.7 µM] (inactive),
ClC(Cl)C(Cl)Cl,0.172% (inactive),
C1CCC(C2CCCCC2)CC1,0.0384% (inactive),
COP(=S)(OC)Oc1ccc(S(N)(=O)=O)cc1,-1.45% [at 46 µM] (inactive),
N#CCBr,0.192% [at 95.7 µM] (inactive),
CSc1nc(N=[N+]=[N-])nc(NC(C)C)n1,0.141% (inactive),
CC(C)NCC(O)c1ccc(N)c(C#N)c1 (stereo not given),-0.139% [at 46 µM] (inactive),
Cc1nc(N)nc(N)n1,0.36% [at 95.7 µM] (inactive),
CC1=NNC(=O)N(/N=C/c2cccnc2)C1,0.0268% (inactive),
Cc1ncc(CNC(=O)N(CCCl)N=O)c(N)n1,0.195% [at 46 µM] (inactive),
Oc1c(Cl)cccc1Cl,0.105% (inactive),
CC(C)CC#N,0.147% [at 95.7 µM] (inactive),
CCCSC(=O)Cl,-0.6% (inactive),
CN1CCC(O)(c2ccc(F)cc2)C(C(=O)c2ccc(F)cc2)C1 (stereo not given),0.0613% [at 46 µM] (inactive),
O=C1CN=C(c2ccccc2)c2cc([N+](=O)[O-])ccc2N1,-0.196% [at 46 µM] (inactive),
CC(COc1ccc(Oc2ccccc2)cc1)Oc1ccccn1 (stereo not given),-0.0261% (inactive),
N#CCCC#N,-0.693% (inactive),
NC(=O)O,0.0737% (inactive),
C=C(C)CN(CC)c1c([N+](=O)[O-])cc(C(F)(F)F)cc1[N+](=O)[O-],0.0569% (inactive),
COc1cc(OC)nc(NC(=O)NS(=O)(=O)c2ncccc2OCC(F)(F)F)n1,0.0027% (inactive),

SMILES,"fluorescence, % of fluorescent control",outcome
O=C(O)C(Br)CBr (stereo not given),-0.1% [at 95.7 µM] (inactive),
COc1ccc(C(=O)N2CCCC2=O)cc1,-0.0409% [at 46 µM] (inactive),
CNC(=O)Oc1cccc(C(C)C)c1,0.0324% (inactive),
COc1cc(C[C@@H](C)N)c(OC)cc1C,-0.0969% [at 95.7 µM] (inactive),
N#CCNCC#N,0.102% (inactive),
COCC(=O)N(c1c(C)cccc1C)N1CCOC1=O,-0.488% (inactive),
Cc1ncc2n1-c1ccc(Cl)cc1C(c1ccccc1F)=NC2,0.836% [at 46 µM] (inactive),
C#CCN1C(=O)COc2cc(F)c(N3C(=O)C4=C(CCCC4)C3=O)cc21,0.915% (inactive),
Cc1ncsc1CCCl,0.0832% [at 46 µM] (inactive),
COC(C)(C)C,-0.845% (inactive),
COP(=S)(OC)Oc1c(Cl)cc(C)cc1Cl,-0.264% (inactive),
CC(=O)CCc1ccc2c(c1)OCO2,-0.122% (inactive),
BrCCCCCCBr,-0.526% (inactive),
CCOP(=O)(N=C1SCCS1)OCC,-0.171% (inactive),
OC(c1ccc(F)cc1)(c1cncnc1)c1ccccc1Cl (stereo not given),-0.0563% (inactive),
C[C@H]1CCC[C@H](O)CCCCCc2cc(O)cc(O)c2C(=O)O1,,inactive
CCOc1nc(C(Cl)(Cl)Cl)ns1,-0.0123% (inactive),
COc1ccc2c(c1OC)CN1CCc3cc4c(cc3C1C2)OCO4 (stereo not given),-0.125% [at 18.6 µM] (inactive),
CCC1(c2ccccc2)C(=O)NC(=O)NC1=O,,inactive
N#CC(CCc1ccc(Cl)cc1)(Cn1cncn1)c1ccccc1 (stereo not given),0.135% (inactive),
